Bioassay records: PubChem, National Center for Advancing Translational Sciences (NCATS)
In the library only some 5.8% were active in any assay of this set; here they are far more common.
uPA surface inh: qHTS for Inhibitors of Cell Surface uPA Generation; cell surface uPA generation assay, qHTS; Potency, µM (highest dose often 38.3 µM), for the others: at the highest dose activity change, negative = inhibition, hits mostly inhibitors; 330,000 compounds, 0.31% hits; active means well fitted inhibition curve with a large enough effect; inconclusive means small, poorly fitted or top-dose-only effect; inactive means no such curve, though single readings can be large or run the other way; tested in mouse RAW 264.7 cells; further: potency means the concentration at half of the fitted maximal effect; on the % scale 0 is the no-effect control and ±100 the full control effect; nearly all actives have a fitted effect of over 55% in size
TRPV1 PAM: HTS Assay for Compounds that Act as Potentiators of the Vanilloid Receptor 1; 320,000 compounds, 0.02% hits; AID 540277, 2011; TRPV1-expressing cells, Fluo-8 calcium influx, capsaicin EC20 potentiation; potentiation, % at 8.33 µM; in the data active means potentiation above about 80%; inconclusive means between about 30% and that limit; further: 0% is about no effect
Target sequence (Q8NER1 whole entry, looked up): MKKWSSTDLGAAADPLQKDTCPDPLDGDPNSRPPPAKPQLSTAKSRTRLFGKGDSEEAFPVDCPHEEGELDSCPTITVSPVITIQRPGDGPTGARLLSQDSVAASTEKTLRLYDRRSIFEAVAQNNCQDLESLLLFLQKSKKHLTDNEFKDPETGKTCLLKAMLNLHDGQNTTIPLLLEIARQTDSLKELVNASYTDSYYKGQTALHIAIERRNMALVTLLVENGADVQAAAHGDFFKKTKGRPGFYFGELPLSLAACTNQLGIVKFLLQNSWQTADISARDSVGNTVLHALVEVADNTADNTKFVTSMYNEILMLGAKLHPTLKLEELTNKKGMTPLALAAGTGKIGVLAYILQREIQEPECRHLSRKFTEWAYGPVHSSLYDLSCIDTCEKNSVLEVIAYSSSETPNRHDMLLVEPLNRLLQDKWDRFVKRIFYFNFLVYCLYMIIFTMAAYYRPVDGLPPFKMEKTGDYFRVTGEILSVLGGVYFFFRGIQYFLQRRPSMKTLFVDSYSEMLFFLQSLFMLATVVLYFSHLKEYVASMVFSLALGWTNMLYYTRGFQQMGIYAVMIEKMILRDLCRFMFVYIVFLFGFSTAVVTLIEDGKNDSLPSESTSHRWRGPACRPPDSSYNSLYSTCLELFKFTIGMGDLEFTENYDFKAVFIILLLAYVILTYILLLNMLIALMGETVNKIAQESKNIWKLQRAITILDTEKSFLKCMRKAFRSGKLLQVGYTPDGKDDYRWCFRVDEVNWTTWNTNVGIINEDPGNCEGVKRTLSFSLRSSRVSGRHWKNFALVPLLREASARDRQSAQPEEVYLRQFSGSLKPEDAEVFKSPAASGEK
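TRPV1-expressing cells were cultured overnight at 35.5C and loaded with Fluo-8 calcium dye for 40 to 90 min at room temperature. After a 10 s baseline, compound was added and calcium influx was read kinetically for 3 min (ex 480/em 520 nm).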
Gal4-VP16 FLuc: VP16 counterscreen qHTS for inhibitors of ROR gamma transcriptional activity | Potency, µM (titrated, usually from 53.6 µM), for the others: top-dose activity, negative = inhibition, usual class: inhibitors | AID 2546, 2010 | 310,000 compounds, 3.5% hits | Drosophila S2 Gal4-VP16 UAS-luciferase, luminescence, 20 h;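 further: Gal4-VP16 expression switched on by copper sulfate through the metallothionein promoter; potency means the concentration at half of the fitted maximal effect; on the % scale 0 is the no-effect control and ±100 the full control effect; nearly all actives have a fitted effect of over 50% in size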
RORgamma inh: qHTS for inhibitors of ROR gamma transcriptional activity | Nuclear receptor ROR-gamma (Mus musculus), P51450 | Drosophila S2 Gal4-RORgamma UAS-luciferase reporter, 20 h | Potency, µM (titrated, usually from 53.6 µM), inactives show at the top dose activity change, negative = inhibition, actives largely listed as inhibitors | 310,000 compounds, 5.4% hits; further: potency means the concentration at half of the fitted maximal effect; on the % scale 0 is the no-effect control and ±100 the full control effect; nearly all actives have a fitted effect of over 60% in size
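Drosophila S2 cells stably expressing Gal4-DBD/mouse RORγ fusion under metallothionein promoter plus UAS-luciferase; compound 1 h, then 700 uM CuSO4 induction for 20 h at ambient temperature; inhibition read as reduced luminescence.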
TRPV1 ag: HTS Assay for Compounds that Act as Agonists of the Vanilloid Receptor 1; activation, % at 8.33 µM; AID 540275, 2011; TRPV1-expressing cells, Fluo-8 calcium influx, agonist mode; 320,000 compounds, 0.19% hits; Transient receptor potential cation channel subfamily V member 1 (Homo sapiens), Q8NER1; in the data active means activation above about 80%; inconclusive means between about 30% and that limit; further: 0% is about no effect
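Cells expressing TRPV1 were dye-loaded with Fluo-8 and read kinetically: 10 s baseline, 3 min after compound (agonist portion), then 2 min after EC20 capsaicin (allosteric enhancer portion). Calcium-bound dye fluorescence at 480/520 nm.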
Numbers without * were called inactive; ? = inconclusive; · = no result shown; [ ] = dose if it differs, or a comment. Unless noted, the call rests on the fitted dose curve; in most records, active means well fitted curve in the direction sought with a large enough effect; inconclusive means small, poorly fitted or top-dose-only effect, or another doubt; inactive means no such curve, though single readings can be large; an effect the other way counts as inactive or inconclusive.

SMILES	uPA surface inh	TRPV1 PAM	Gal4-VP16 FLuc	RORgamma inh	TRPV1 ag
CC1(C)CC(C)(c2ccc(O)cc2O)N(c2cccc(Cl)c2)C(=S)N1 (stereo unspecified)	3%	-7	-8%	?	3
COC(=O)[C@H](C(C)C)N(Cc1ccccc1)S(=O)(=O)CCN1CCCC1	-10%	·	·	·	·
COc1ccc(CCC(=O)OCC(=O)Nc2c(C)nn(-c3ccccc3)c2C)cc1	2%	2	·	·	13
C=CCn1c(-c2cccc(OC)c2OC)n[nH]c1=S	-5%	10	?	11µM*	-3
O=C(N/N=C/c1cccs1)c1cc(-c2ccc(Cl)s2)[nH]n1	-1%	?	7.9µM*	10µM*	0
CN(C)S(=O)(=O)c1ccc(C(=O)Nc2ccccn2)cc1	-6%	-1	-2%	-2%	2
O=[N+]([O-])c1ccc(S(=O)(=O)Nc2ncccn2)cc1	7%	-16	-1%	-3%	9
CCCn1c(=N)n(CC(=O)c2ccc(Cl)cc2)c2ccccc21	2%	-4	?	?	3
O=C(NNC(=S)Nc1ccccc1)c1cccnc1	-13%	8	·	·	-3
C#Cc1ccc([C@H]2C=C(C(=O)Nc3ccccc3)O[C@@H](OCc3ccc(CO)cc3)C2)cc1	8%	-12	16%	9%	1
C(=N\Nc1nc2ccccc2[nH]1)/C1CCCCC1	7%	8	?	11µM*	-2
CC(NC(=S)Nc1ccc(Cl)cc1)C(c1ccccc1)N1CCOCC1 (stereo unspecified)	8%	21	6.3µM*	6.3µM*	1
Cc1cc(C(=O)NCc2csc(-c3ccccc3)n2)no1	0%	16	?	33%	6
COc1ccc(CNc2ncnc3c2[nH]c2cc(OC)c(OC)cc23)cc1	7%	-3	-11%	6%	1
Cn1cccc1C(=O)N1CCC2(CCCN(Cc3ccc(C#N)cc3)C2)CC1	·	·	-5%	-20%	·
NS(=O)(=O)OCC(Cc1ccccc1)N1C(=O)c2ccccc2C1=O (stereo unspecified)	8%	-4	-5%	0%	-1
Cc1cccc(C(=O)NC(=S)Nc2ccc3[nH]c(=O)[nH]c3c2)c1	0%	-9	0%	-7%	-1
CCOC(=O)c1sc(NC(=S)NC(=O)c2ccc(OC)cc2)nc1C	3%	-6	5µM*	6.3µM*	1
O=C(Nc1ccccc1C(=O)NCCc1ccc(O)cc1)c1ccco1	2%	-9	0%	27%	28
CC(=O)N1CCOc2ccc(S(=O)(=O)NCCc3cccc(C)c3)cc21	5%	-1	-1%	12%	4
c1ccc(-c2noc(-c3ccc4ccccc4c3)n2)cc1	-7%	3	25µM*	3.5µM*	-3
CCSc1nnc(NC(=O)C(C)Sc2nc3ccccc3[nH]2)s1 (stereo unspecified)	-2%	2	?	-10%	18
Cc1cc(C)c2sc(NC(=O)c3ccc(N4C(=O)CCC4=O)cc3)nc2c1	11%	2	?	0.11µM*	-1
Cc1ccc(C(=O)Nc2ccon2)cc1S(=O)(=O)N1CCOCC1	·	6	?	11µM*	-4
COC(=O)c1cc(O)cc(OC)c1Oc1cc(C)cc(O)c1C(=O)O	0.89µM*	-13	7.1µM*	0%	-5
SMILES	uPA surface inh	TRPV1 PAM	Gal4-VP16 FLuc	RORgamma inh	TRPV1 ag
Cc1cccc(CNC(=O)Cc2csc3ccccc23)c1	·	-16	·	·	2
Cc1oc(-c2cccc(C(F)(F)F)c2)nc1CN1CCOCC1	0%	5	5µM*	0.79µM*	7
COc1ccc(C(O)c2nc3ccccc3s2)cc1 (stereo unspecified)	·	5	3%	27%	18
Cn1c(C(C#N)C(=O)c2ccco2)nc2ccccc21 (stereo unspecified)	14%	-10	6.3µM*	?	3
COc1cc(-c2nc3ccccn3c2NCC2CCCO2)ccc1O (stereo unspecified)	·	4	22%	14µM*	4
O=C(Nc1nc2ccccc2s1)c1cc2c(s1)-c1ccccc1OC2	-2%	-20	?	-28%	-2
CC(=O)Nc1ccc(NC(=O)c2nc(S(=O)(=O)Cc3ccccc3)ncc2Cl)cc1	?	-29	0.35µM*	2.2µM*	1
COc1ccc(/C=N\Nc2ccccn2)c(OC)c1	-7%	7	?	?	1
CC[C@@]1([C@@H]2O[C@@H]([C@H]3O[C@@](O)(CO)[C@H](C)C[C@@H]3C)C[C@@H]2C)CC[C@H]([C@]2(C)CC[C@]3(C[C@H](O)[C@@H](C)[C@@H]([C@@H](C)[C@@H](OC)C(C)C(=O)O)O3)O2)O1 (stereo partly specified)	·	·	-16%	?	·
C=CCNC(=S)Nc1sc2c(c1C#N)CCCC2	-1%	-6	2%	11µM*	2
N#Cc1ccccc1OCC(=O)NCC(c1ccc(F)cc1)N1CCOCC1 (stereo unspecified)	-10%	-12	·	·	4
Clc1nnc(NN=C2CCCC2)c2ccccc12	-7%	-11	?	8.9µM*	1
Cc1ccc(-n2[nH]c(C)c(/C=N/Nc3ccc([N+](=O)[O-])cc3[N+](=O)[O-])c2=O)cc1C	-3%	4	?	-4%[10 µM]	-2
COC(=O)C(C)Nc1cccc(Br)c1 (stereo unspecified)	5%	-6	-4%	0%	15
CC(C)(C)c1ccc(-c2n[nH]c(=S)n2-c2ccccc2)cc1	-5%	?	2.8µM*	3.2µM*	6
CN1/C(=C/C=N/NC(=O)c2ccc([N+](=O)[O-])cc2)C(C)(C)c2ccccc21	-2%	?	2.2µM*	1.8µM*	-1
O=C(Nc1ccc(Br)cc1)c1cc([N+](=O)[O-])cc([N+](=O)[O-])c1	2%	-1	?	-2%[1.91 µM]	2
CNC(=S)NCc1ccc2[nH]c3c(c2c1)CCCC3	0%	-18	-14%	18µM*	17
COC(=O)CC(NC(=O)c1ccc(C)cc1)c1ccc2c(c1)OCO2 (stereo unspecified)	-2%	-12	-1%	11%	2
S=C(NCc1ccccc1)Nc1cccc2ccccc12	-5%	-6	5.6µM*	3.2µM*	?
Cc1ccn2cc(-c3cccc(NC(=O)C(C)C)c3)nc2c1	?	1	?	4µM*	1
Cc1snc(SCC(=O)c2ccc(F)cc2)c1C#N	-1%	26	-6%	-5%	?
NS(=O)(=O)c1ccc(CCNC(=O)CSc2nc3ccccc3c(=O)n2CCC(=O)N2CCCCC2)cc1	20%	10	-6%	17%	-1
CCOCCCn1c(=S)[nH]c2ncccc2c1=O	-1%	23	?	10µM*	-1
CCCCSCCCNC(=S)Nc1ccccc1C	-1%	-7	?	2.5µM*	6
CC(C)Oc1ccc(C(=O)NC2=NCCS2)cc1	-15%	-9	1%[10 µM]	10µM*	18
